Where “and” joins values, the source holds several entries; their conditions need not be identical. Identical values can stand only once. Inconclusive results are not listed. Where a call stands in place of a potency, no number is given. Calls of active or inactive are those of the source. Calls come from the whole dose curve; as a rule, active = well fitted curve in the direction sought with a large enough effect in the repeat runs; inconclusive = weak or mixed curves; inactive = no such curve, though single readings can be large; an effect the other way counts as inactive or inconclusive.
Assay: qHTS assay to identify small molecule antagonists of the estrogen related receptor (ERR) signaling pathway from Tox21 library (AID 1224848); note: potency is the fitted concentration of half-maximal effect
Settings: ERR reporter cell line, luciferase antagonist mode, 18 h; series mostly up to 92.4 µM; activity, negative = inhibition: at the top concentration
Procedure, shortened: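 Quantitative high-throughput format: ERR reporter cells (2,000/well) pre-incubated 6 h, treated 18 h at 37 C with compounds in DMSO alongside positive and negative controls, then read by ONE-Glo luminescence.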
Note: nearly all actives have a fitted effect of over 50% in size.

SMILES	Potency	activity, negative = inhibition
CC[C@]1(O)C[C@@H]2CN(CCc3c([nH]c4ccccc34)[C@@](C(=O)OC)(c3cc4c(cc3OC)N(C)[C@H]3[C@@](O)(C(=O)OC)[C@H](OC(C)=O)[C@]5(CC)C=CCN6CC[C@]43[C@@H]65)C2)C1	26.6 µM (active)	
C=C(C)C1CC=C(C)C(OC(C)=O)C1 (stereo not given)	inactive	
NC(=Nc1ccccc1)Nc1ccccc1	inactive	
Cc1cccc(O)c1C	inactive	
OCCN1CCNCC1	inactive	
[Cl][In]([Cl])[Cl]	34.4 µM (active)	
C#CC(C)(CC)OC(=O)c1ccccc1C(=O)O (stereo not given)		0.809% [at 42.5 µM] (inactive)
CCCCOCCOC(=O)c1ccccc1C(=O)OCCOCCCC	26.7 µM (active) and 30.6 µM (active)	

Assay: qHTS RealTime-Glo MT Cell Viability Assay in HepG2 cells - 24 hour (AID 1224867)
Settings: RealTime-Glo luminescence; series mostly up to 76.8 µM; activity change, negative = cytotoxicity: at the top concentration
Procedure, shortened: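 HepG2 cells were seeded at 600 cells/well together with NanoLuc luciferase and a cell-permeant prosubstrate, preincubated 5 h at 37 C/5% CO2, then pin-dosed with compounds in DMSO. Nonlytic luminescence from viable cells was read at each time point.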

SMILES	Potency
CCOc1ccccc1C(N)=O	inactive
C/C=C/c1ccc(OCC)c(O)c1	inactive
O=c1n(CC2CO2)c(=O)n(CC2CO2)c(=O)n1CC1CO1 (stereo not given)	inactive
CCc1ccc(C(c2ccc(CC)cc2)C(Cl)Cl)cc1	inactive
CCC[C@H](N[C@@H](C)C(=O)N1[C@H](C(=O)O)C[C@@H]2CCCC[C@@H]21)C(=O)OCC	inactive
CCCCCCC(O)CCCCCCCCCCC(=O)O (stereo not given)	inactive
CCN(CC)c1ccc2c(C)cc(=O)oc2c1	inactive
NCCO	inactive
CC(=O)OCCOCCOCCOC(C)=O	inactive
O=C(O)c1cccc(C(=O)O)c1	inactive
O=C(Oc1ccccc1)c1ccccc1O	inactive
CC(C)(C)NC(=O)[C@@H]1CN(Cc2cccnc2)CCN1C[C@@H](O)C[C@@H](Cc1ccccc1)C(=O)N[C@H]1c2ccccc2C[C@H]1O	inactive

Reference: PubChem BioAssay (Tox21)
